From PubChem BioAssay AID588674 (Broad Institute, 2011)
The campaign covered roughly 360,000 compounds. About 1,800 (0.5%) were called active. This is one part of a sample in which actives are shown more often than they occur. Unmarked numbers belong to inactive results.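 The calls were made as follows: active = mean inhibition of at least 75% with every replicate also reaching 75%; inconclusive = mean inhibition at least 75% but some replicate below; inactive = mean inhibition below 75%.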

Assay: reduction of Shn3 3'UTR firefly luciferase signal, primary screen, Schnurri-3 inhibitor project, cell-based, Clone20 osteoblasts, set 2 (AID 588674);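 also: 0% = median of neutral control wells and 100% = pilot-screen positive control compound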
Conditions: Clone20 osteoblast Shn3 3'UTR firefly luciferase, 24 h; at 12.5 µM; stronger effect = higher value

SMILES | inhibition
Cc1cc2cc3n(c2nn1)N=C(Cl)CC3 | 15.8%
COC(=O)c1sc(C(F)(F)F)c(-c2ccccc2)c1S(=O)(=O)N(C)C | 10.9%
NC(=O)C1CCN(C(=O)c2cc(S(=O)(=O)N3CCN(c4ccccc4)CC3)ccc2Cl)CC1 | -11.1%
N#C/C(C(=S)Nc1ccccc1)=C1/NN=C(N2CCOCC2)N1c1ccccc1 | 2.09%
COc1cc(NC(=S)NCc2ccc(S(N)(=O)=O)cc2)cc(OC)c1 | 2.83%
O=C(CSC1=NS(=O)(=O)c2cc(F)ccc2N1)Nc1ccccc1F | -17.3%
COc1ccc(CNc2nccs2)cc1 | -11%
Cc1cccc(-n2ncc3c(=O)[nH]c(SCC(=O)Nc4cc(C)on4)nc32)c1 | -22.6%
C[n+]1cc(-c2ccccc2)oc1-c1ccccc1 | -76.7%
O=C(Nc1ccc(Cl)c(C(F)(F)F)c1)C1Cc2c(-c3ccccc3Oc3ccccc3)ccnc2O1 (centres undefined) | 17.7%
Cc1ccccc1NC(=O)Cc1nc(COC(=O)C(C)(C)Oc2ccc(Cl)cc2)cs1 | -2.77%
C[C@H]1CN([C@@H](C)CO)C(=O)CCCn2cc(nn2)CO[C@@H]1CN(C)S(=O)(=O)c1cccs1 | -17.2%
CC(/C=C/C1(O)C(C)CC(=O)CC1(C)C)OC1OC(CO)C(O)C(O)C1O (centres undefined) | -14.8%
Cc1ccc(NC(=O)c2sccc2C)cc1[N+](=O)[O-] | -83.1%
CC(=O)Nc1cccc(C(=O)OCC(=O)NCc2cc(C)c(O)c(C)c2)c1 | -47.1%
C=CCC(CC=C)(C(N)=O)c1ccccc1 | 1.2%
CC1(C(=O)NS(=O)(=O)Cc2cccc(Cl)c2)CCN1C(=O)Cc1ccc(Cl)cc1Cl (centres undefined) | 18.9%
O=C(NCCSCc1ccccc1)c1ccc(Cl)c(S(=O)(=O)N2CCOCC2)c1 | 10.8%
CNC(=O)c1nnn(-c2ccccc2)c1C(=O)NC | -6.31%
Cc1cccc(NC(=O)c2nc(S(=O)(=O)Cc3ccccc3)ncc2Cl)c1 | 96.9% (active)
O=C(O)C1C2C=CC(O2)C1C(=O)Nc1ccccn1 (centres undefined) | 1.15%
COCCN(CCOC)c1nc(N)c2c(N)nc3c(c2c1C#N)CC(=O)N3Cc1ccc(Cl)cc1 | -5.44%
COC(=O)c1sccc1-n1cccc1C(=O)C(=O)N1CCCCC1 | 2.95%
O=C1C=C(c2ccnc3cc(Cl)ccc23)C[C@@H](c2ccc3c(c2)OCO3)C1 | 85.5% (active)

SMILES | inhibition
Cc1ccc(NC(=O)CN2CCCCC2)c2c1CC(C)(C)O2 | -24.2%
O=c1cc(CN2CCCCCCC2)c2c(ccc3ccccc32)o1 | 21.3%
O=C(OCCN1C(=O)c2ccccc2C1=O)[C@@H]1CC(O)CN1S(=O)(=O)c1ccccc1[N+](=O)[O-] (some centres undefined) | -5.63%
O=C1c2ccccc2[C@@H]2C[C@@H](O)[C@H](Nc3ccccc3Cl)CCN12 | 55.5%
Cc1nnc(N/N=C/c2ccccn2)[nH]c1=O | 90.6% (active)
CC(=O)Nc1ccc(C=CC(=O)c2ccc([N+](=O)[O-])cc2)cc1 | 9.91%
Nc1nonc1-n1nnc(C(=O)N/N=C\c2ccncc2)c1CN1CCCCC1 | 10.4%
COc1ccc2c(c1OC)C(=O)OC2Nc1nc(-c2ccccc2)cs1 (centres undefined) | 89.4% (active)
C=C(C)C(=O)O[C@H]1C/C(C)=C\C(=O)/C=C(\C)[C@H](O)[C@@H]2OC(=O)C(=C)[C@@H]21 | 87.7% (active)
N#Cc1c(-c2ccc(F)cc2)cc(C2CC2)nc1SCC(=O)c1cccs1 | -3.6%
Cc1ccc(-c2nc3ccc(Cl)cn3c2Cc2ccccc2)cc1 | -75.7%
COc1ccc(C(O)c2nc(-c3ccc4c(c3)OCO4)cs2)cc1 (centres undefined) | -17.7%
COc1ccc(NC(=O)/C(Cl)=C(/Cl)S(=O)Cc2ccc(C)cc2)cn1 (centres undefined) | 96.6% (active)
COc1ccc(-c2csc3ncnc(N4CCN(S(=O)(=O)c5ccccc5C#N)CC4)c23)cc1 | -3.1%
O=c1c2ccccc2ncn1/N=C/c1ccccc1 | -28%
O=C(CSc1nc(O)c(Cc2ccccc2)c(=O)[nH]1)Nc1nc2c(s1)CCCC2 | 8.82%
O=C(NCCCN1CCCCC1)C1CCCN(c2ncnc3c2nc2n3CCCCC2)C1 (centres undefined) | 2.4%
C[C@H](NC(=O)CC[C@H]1O[C@@H](n2ccc(=O)[nH]c2=O)[C@H](O)[C@@H]1O)c1cccc2ccccc12 | -13%
COc1ccccc1N1CCN(C(=O)C2Cc3ccccc3CN2C(=O)c2ccco2)CC1 (centres undefined) | -11.8%
O=[N+]([O-])c1c(NCCO)cc(Sc2nc3ccccc3s2)c2nonc12 | 93.7% (active)
Cc1ccc(C)c(S(=O)(=O)N2CCN(c3ncnc4sccc34)CC2)c1 | 86.3% (active)
NC1=CC(=O)C(=O)c2cccnc21 | 96.6% (active)
COC(=O)c1c(NC(=O)c2ccc(S(=O)(=O)N3CCOCC3)cc2)sc2c1CCN(C(C)C)C2 | -14%
Cn1nccc1C(=O)NC1CCCc2c1cnn2-c1ccccc1F (centres undefined) | 90.2% (active)

SMILES | inhibition
COc1ccc(-n2c(C)nn(CC3CC3)c2=O)cc1 | 0.917%
Fc1ccc2[nH]c3c(N4CCSCC4)ncnc3c2c1 | 89.7% (active)
Cn1cccc1Cc1nnc(SCC(=O)NCCc2ccccc2)n1-c1ccc(F)cc1 | 87.9% (active)
Cc1nc2ccccc2c(C(=O)O)c1-c1ccccn1 | -12.3%
Cc1ccc(C)c(N2CCN(C(=O)CCCn3c(=O)c4cccn4c4cccnc43)CC2)c1 | 8.64%
C=CCOc1nc2c(c(=O)n(C)c(=O)n2C)n1Cc1ccc(Cl)cc1Cl | 86.3% (active)
CCOC(=O)C1=CC[C@@H](c2ccncc2)N(S(=O)(=O)c2ccc(C)cc2)C1 | 4.63%
C=CCn1c(COc2cccc3cccnc23)nnc1SCC(=O)OC | 0.069%
Cc1ccc(NC(=S)N2CCCC(c3ccccc3)=N2)cc1 | 20.9%
Cn1c(SCC(=O)N2CCOCC2)nnc1-c1ccc2ncccc2c1 | -2.77%
O=C(NC(=S)Nc1ccc(Br)cc1F)C1CCCCC1 | -15.2%
CCOC(=O)c1c(C)[nH]c(C)c1S(=O)(=O)NCCCc1ccco1 | 6.75%
O=C(NCc1ccco1)C1(c2ccc(Cl)cc2)CCCC1 | -21.5%
CCc1ccc(NC2Nc3cc(C)nn3S2)cc1 (centres undefined) | -59%
O=c1[nH]c2cccnc2n(CCNc2ncc(C(F)(F)F)cc2Cl)c1=O | 2.77%
COc1ccc(-c2c(C#Cc3ccsc3)c3cc(-c4ccc(CN5CCOCC5)cc4)ccc3n2C)cc1 | 10.2%
Nc1nonc1-n1nnc(C(=O)N/N=C/c2cc(Br)ccc2O)c1CSC1=NCCS1 | 94% (active)
Cc1ccccc1NC(=O)Cn1cc(C(=O)C2CC2)c2ccccc21 | 8.79%
OCCCNc1nccc(-c2cc(Nc3cccc(Cl)c3)ncn2)n1 | 96.3% (active)
CCCCCCNC(=O)O[C@H]1CN(C(=O)OC(C)C)N(C(=O)OC(C)C)[C@@H]2CN(S(=O)(=O)c3ccc(C)cc3)C[C@]12O | -14.9%
O=C(Nc1nnc(-c2ccc(F)cc2)s1)c1c(F)cccc1Cl | -31.5%
COc1ccc(C(=O)OCc2cc(=O)n3ccsc3n2)cc1F | -7.31%
Cc1ccc(-n2c(SCC(=O)N/N=C/C=C/c3ccccc3[N+](=O)[O-])nc3ccccc3c2=O)cc1 | 1.32%
Cc1ccc(-c2cn3cc(C)ccc3n2)cc1 | 89% (active)

SMILES | inhibition
CCOC(=O)c1c(C)[nH]c(C(=O)OCC(=O)c2ccc(OC)cc2OC)c1C | -19.1%
COc1ccc(CCNC(=O)C(=O)NCC2CCNCC2)cc1OC | -3.81%
Cn1c(=O)c2c(SCC(=O)NCC3CCCO3)nc(CC(C)(C)C)nc2n(C)c1=O (centres undefined) | -3.55%
COc1cccc(/C=N/Nc2cc(C)nc(-c3ccccc3O)n2)c1O | 86.9% (active)
COc1ccc(NC(=O)CN2C(=O)NC(C)(c3ccccc3)C2=O)cn1 (centres undefined) | -47.7%
Cc1cc(C)cc(OCC(=O)Nc2ccc(S(=O)(=O)Nc3ccccn3)cc2)c1 | 6.49%
N#Cc1ccc(S(=O)(=O)NCC(=O)OCC(=O)NCCc2ccccc2)cc1 | 1.43%
CN(CC(=O)Nc1cccc(F)c1)C(=O)C1=COCCO1 | -7.61%
O=C(Cn1cc(C(=O)C2CC2)c2ccccc21)Nc1ccccc1Cl | 87.4% (active)
Cc1cc(C)n(CCC(=O)N2CCN(S(=O)(=O)c3ccc(C)c(C)c3)CC2)n1 | -21.5%
Cn1c(=O)c2c(nc(OCc3cccnc3)n2Cc2ccccc2)n(C)c1=O | 30%
O=C(CCNS(=O)(=O)c1cccs1)N1CCN(c2ccc(F)cc2)CC1 | -1.48%
O=C(CCS(=O)(=O)c1ccc2c(c1)NC(=O)CS2)NCc1ccccc1Cl | -18.1%
Cc1ccccc1C(=O)N1CCN(c2ccc(NC(=O)c3cccs3)cc2)CC1 | 23.5%
O=C(O)Cc1ccc(NCc2ccccc2Cl)cc1 | -22.2%
CCCCc1ccc(NC(=S)N2CCCC(CO)C2)cc1 (centres undefined) | -84.4%
CN(C)S(=O)(=O)c1cccc(NC(=O)COC(=O)C2(c3ccccc3F)CCCC2)c1 | 12.1%
C/C(=N\NC(=O)C1(C)CC1(Br)Br)c1ccc(C)cc1C (centres undefined) | 8.35%
O=C(Nc1ccccc1Cl)/C(Cl)=C(\Cl)S(=O)c1ccccc1 (centres undefined) | 97.6% (active)
CCOC(=O)c1c(C)[nH]c2c1-c1ccccc1C(=O)C2=O | 95.4% (active)
Cc1ccc(S(=O)(=O)/N=C(/NC(=S)Nc2c(C)n(C)n(-c3ccccc3)c2=O)c2ccccc2)cc1 | -6.62%
Cn1c(CCNS(=O)(=O)c2ccc(F)cc2)nnc1SCc1cccnc1 | -8.53%
